Drawing on PubChem BioAssay (EPA / NIEHS), this text covers outcome and AC50 for 19 compounds.

Assay [1] addresses Estrogen receptor (Homo sapiens) (UniProt P03372). As to the kind of experiment: CCTE_Deisenroth_AIME_384WELL_LUC_Inactive: CCTE's 384-well Estrogen Receptor Transactivation Assay without AIME metabolic competence (ERTA luciferase; metabolism negative), Deisenroth Lab (AID 2284038; active means hit-call score of the fitted dose curve at least 0.9, where 1 is the maximum;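 further: VM7Luc4E2 breast cells given medium preincubated 2 h with S9-free microspheres; hits raise estrogen receptor luciferase signal so potencies reflect agonists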). The method in brief:
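Chemicals (10-point series, 0.002 - 200 uM) were incubated 2 hours with alginate-water microsphere lids lacking S9, then the conditioned medium was transferred to VM7Luc4E2 breast cells for 24 hour. Luciferase induction was read by bioluminescence, fitted upward relative to 17beta-estradiol.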

Assay [2] is described as follows: CCTE_Deisenroth_AIME_384WELL_CTox_Inactive: Cytotoxicity Assessment (CTOX) in CCTE's 384-well Estrogen Receptor Transactivation Assay without AIME metabolic competence (metabolism negative), Deisenroth Lab (AID 2284039; active means hit-call score of the fitted dose curve at least 0.9, where 1 is the maximum;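 further: cell viability via live-cell protease substrate cleaved to fluorescent probe; cells exposed 24 h to medium preincubated 2 h with alginate-water beads without S9; loss of fluorescence signal means loss of viability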). In short, it runs like this:
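Fluorescence from a live-cell protease substrate, read after 24 h in VM7Luc4E2 cells, indicated viability. Test medium came from a 2 h AIME step without hepatic S9 (alginate-water microspheres); concentrations spanned 0.002 - 200 uM, single technical replicate per run.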

Assay [3] deals with Estrogen receptor (Homo sapiens) (UniProt P03372). The experiment in a line: CCTE_Deisenroth_AIME_384WELL_LUC_Shift: CCTE's 384-well Estrogen Receptor Transactivation Assay with AIME metabolic competence data shift (ERTA luciferase; difference in metabolism positive and negative), Deisenroth Lab (AID 2284041).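 Further: shift is response with S9 minus without S9 so positive means metabolism raised ER signal.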 In short, it runs like this:
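Test chemicals (0.002–200 uM, 10-point) were pre-incubated 2 h with alginate microspheres containing phenobarbital/beta-naphthoflavone-induced male Sprague Dawley rat liver S9 or water, then medium was transferred to VM7Luc4E2 cells for 24 h luciferase readout; shift = S9-positive minus S9-negative normalized response.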

A short description of assay [4]: CCTE_Shafer_MEA_dev_active_electrodes_number: CCTE's Neural Network Formation Assay for Number of Active Electrodes, Shafer Lab (AID 2284040; active means hit-call score of the fitted dose curve at least 0.9, where 1 is the maximum;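 on AC50: potency for loss of active electrodes versus DMSO so lower counts are hits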). The method in brief: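 Rat cortical primary cultures, 1.5 x 10^5 cells/well, PEI-coated MEA, laminin drop. Continuous exposure DIV 0–12; full media/compound change DIV 5, 9. Readout: electrodes with mean firing ≥5 spikes/min; AUC across days; loss vs DMSO.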

Assay [5] in a line: CCTE_Shafer_MEA_dev_burst_rate: CCTE's Neural Network Formation Assay for Burst Rate, Shafer Lab (AID 2284042).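 On AC50: potency for loss of burst rate below DMSO control.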 The method in brief: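 Developmental network assay measuring how 12-day exposure of rat cortical neuron cultures alters bursting on extracellular MEA recordings. Values are AUC of well-mean burst rate across four recording days, relative to DMSO vehicle.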
Assay [6] is described as follows: CCTE_Shafer_MEA_dev_bursting_electrodes_number: CCTE's Neural Network Formation Assay for Number of Bursting Electrodes, Shafer Lab (AID 2284043; active means hit-call score of the fitted dose curve at least 0.9, where 1 is the maximum;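 on AC50: potency is for loss of bursting electrodes relative to DMSO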). In short, it runs like this: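 Read-out is the per-well number of electrodes bursting at least once every 2 minutes, recorded on days 5, 7, 9 and 12 and collapsed by trapezoidal area under the curve. Cultures were primary rat cortical neurons on MEA plates, treated continuously from plating.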

Assay [7] is described as follows: CCTE_Shafer_MEA_dev_per_burst_interspike_interval: CCTE's Neural Network Formation Assay for Burst Interspike Interval, Shafer Lab (AID 2284044).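 Further: mean spike spacing inside bursts as AUC over recordings on days 5 7 9 12.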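 On AC50: potency for a decrease of within-burst interspike interval below DMSO level.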 The method in brief: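 Primary rat cortical neurons on 48-well MEA plates, exposed from day 0 through day 12, treatment renewed at DIV 5 and 9. Within-burst interspike interval recorded days 5, 7, 9, 12, well-averaged, summarised as AUC; negative fit versus DMSO.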

A short description of assay [8]: CCTE_Shafer_MEA_dev_burst_duration_mean: CCTE's Neural Network Formation Assay for Mean Burst Duration, Shafer Lab (AID 2284045).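 On AC50: curve fitted for loss meaning shorter burst duration than DMSO.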 The method in brief: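 Read-out: average first-to-last-spike interval within single-electrode bursts, averaged over bursting electrodes per well, then summarised as area under the curve across days 5, 7, 9 and 12. Developing rat cortical networks were exposed from day 0.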

The nature of assay [9]: CCTE_Shafer_MEA_dev_interburst_interval_mean: CCTE's Neural Network Formation Assay for Mean Interburst Interval, Shafer Lab (AID 2284046).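 Further: well-mean interburst interval of bursting electrodes as AUC over four recording days; curve fitted for decrease in interburst interval relative to DMSO.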 In short, it runs like this:
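Network formation assay in primary rat cortical cultures, exposed from DIV 0 to 12. Mean interburst interval per well, integrated as AUC over four recordings.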

A short description of assay [10]: CCTE_Shafer_MEA_dev_inter_network_spike_interval_mean: CCTE's Neural Network Formation Assay for Mean Inter-network Spike Interval, Shafer Lab (AID 2284047). In short, it runs like this: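 Compound was given at plating to primary rat cortical neurons and renewed with full medium changes on DIV 5 and 9. Extracellular activity was recorded on days 5, 7, 9, 12; AUC values were fitted for loss relative to DMSO control.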

Results filed as inconclusive are left out. Calls of active or inactive are those of the source. How the source made its calls, unless noted: active means hit-call score of the fitted dose curve at least 0.9, where 1 is the maximum; inactive means score below 0.9.

Sequence of Estrogen receptor (Homo sapiens) (P03372 whole entry, looked up): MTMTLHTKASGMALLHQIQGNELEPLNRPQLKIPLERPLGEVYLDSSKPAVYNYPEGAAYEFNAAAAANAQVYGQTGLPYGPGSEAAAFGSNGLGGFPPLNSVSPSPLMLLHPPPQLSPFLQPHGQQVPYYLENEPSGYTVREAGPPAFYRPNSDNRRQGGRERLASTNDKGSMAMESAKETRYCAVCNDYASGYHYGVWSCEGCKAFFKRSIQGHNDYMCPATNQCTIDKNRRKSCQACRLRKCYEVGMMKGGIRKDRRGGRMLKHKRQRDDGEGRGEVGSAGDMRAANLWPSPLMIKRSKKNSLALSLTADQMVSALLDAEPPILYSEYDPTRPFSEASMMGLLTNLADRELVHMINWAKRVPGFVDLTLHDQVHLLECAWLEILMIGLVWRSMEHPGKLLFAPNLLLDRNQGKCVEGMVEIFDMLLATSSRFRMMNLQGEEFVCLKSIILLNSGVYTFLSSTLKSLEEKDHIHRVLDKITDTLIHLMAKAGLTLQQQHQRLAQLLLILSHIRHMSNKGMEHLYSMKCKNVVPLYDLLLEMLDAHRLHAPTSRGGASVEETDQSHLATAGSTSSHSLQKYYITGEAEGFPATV

Take `CCOc1ccc(N)cc1`: the compound was called inactive in assay [1], in [2] and in [3].
On to `N#Cc1cccnc1`, for which the compound was called inactive in assay [1] and in assay [3].
Regarding `Cc1cc(Cl)ccc1OCCCC(=O)O`, the call in assay [2] was inactive.
On to `O=S1(=O)OC(c2cc(Br)c(O)c(Br)c2)(c2cc(Br)c(O)c(Br)c2)c2ccccc21`, for which the outcome in assay [2] and in assay [3] was inactive.
One may read the AC50 as the concentration giving half of the maximal activity seen. For the compound `CC1(C)[C@H](C(=O)O[C@H](C#N)c2cccc(Oc3ccccc3)c2)[C@@H]1/C=C(\Cl)C(F)(F)F`, the half-maximal activity concentration (AC50) in assay [4] and in assay [6] was 12.9 µM (active) in each case. Also, the result in assay [5], in assay [7], in assay [8], in [9] and in assay [10] was inactive.
`CS(=O)(=O)c1ccc(C(=O)C2C(=O)CCCC2=O)c(Cl)c1COCC(F)(F)F`: the result in assay [5], in assay [7], in [8], in [9] and in assay [10] was inactive.
Turning to `O=C(O)COc1ccc(Cl)cc1`, the compound was called inactive in assay [1], in [2] and in assay [3].
Consider `CCOCn1c(-c2ccc(Cl)cc2)c(C#N)c(Br)c1C(F)(F)F`, for which the half-maximal activity concentration (AC50) in assay [4] was 4.74 µM (active); in [5], 4.86 µM (active); in assay [6], 4.44 µM (active); in [7], 1.61 µM (active); in assay [8], 2.71 µM (active); in [9], 6.29 µM (active). The call in assay [10] was inactive.
On to `Clc1cccc(Cl)c1`, for which the result in assay [2] was inactive.
Consider `CCC[CH2][Sn]([Cl])([Cl])[CH2]CCC`, for which the half-maximal activity concentration (AC50) in [2] is 9.65 µM (active). Further, the outcome in [3] was inactive.
As for `CC(C)[C@@H](Nc1ccc(C(F)(F)F)cc1Cl)C(=O)OC(C#N)c1cccc(Oc2ccccc2)c1` (stereo partly drawn), the AC50 in assay [4] and in [6] was 14.5 µM (active) in each case. The call in [5], in assay [7], in [8], in [9] and in [10] was inactive.
As to `Oc1cc(Cl)c(Cl)cc1Cl`, the compound was classed as inactive in [2].
On to `N#CS`, for which, in [2], the outcome was inactive.
Regarding `CC(C)O.CC(C)O.OCCN(CCO)CCO.OCCN(CCO)CCO.[Ti]`, in [2], the compound was called inactive.
On to `COc1ccccc1N`, for which the outcome in [2] was inactive.
For the compound `Cc1cc(C(F)(C(F)(F)F)C(F)(F)F)ccc1NC(=O)c1cccc(I)c1C(=O)NC(C)(C)CS(C)(=O)=O`, the figures for the half-maximal activity concentration (AC50) in assay [4], in assay [6] and in assay [9] were 11.3 µM (active), 11.3 µM (active) and 6.7 µM (active), respectively. The result in assay [5], in assay [7], in assay [8] and in assay [10] was inactive.
Take `CCN(CCO)CCO`: the compound was called inactive in assay [1], in assay [2] and in assay [3].
On to `OC(Cc1ccccc1Cl)(Cn1[nH]cnc1=S)C1(Cl)CC1` (stereo not drawn), for which the AC50 in assay [4] is 37.1 µM (active); in assay [5], 29.4 µM (active); in assay [6] it was 29.9 µM (active); in assay [7] it was 11.2 µM (active); in assay [9], 82.5 µM (active). Further, the outcome in [8] and in assay [10] was inactive.
With `FC(F)OCC(F)(F)C(F)(F)F`, the call in assay [4], in assay [5], in assay [6], in assay [7], in assay [8] and in assay [9] was inactive. Further, the result in assay [10] was inactive.
